# High-throughput results from PubChem BioAssay.
# MIN6 prolif = inducers of MIN6 beta-cell proliferation, primary screen, ATP luminescence, uHTS | MIN6 cells proliferation, ATPlite luminescence, 48 h; cells starved in 0.2% serum; 100% = growth in 10% serum | proliferation, % at 10 µM | 0.29% of 330,000 active | AID 2380, 2010;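 active means compounds whose signal lies at least 3.5 SD above the mean of all wells on their plate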;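 further: 0% = DMSO-treated cells in low-serum medium and 100% = 10% serum control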
# iPSC survival up = enhancers of single-cell hiPSC survival, primary screen, ATPlite luminescence | 100% = ROCK inhibitor wells, 0% = DMSO | survival enhancement, % at 20 µM | AID 602274, 2012 | 0.044% of 360,000 active; in the data active means survival enhancement above about 18%;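 further: cells exposed to compounds for 16 hours before the ATP read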
# TAG inh = inhibitors of triacylglycerol accumulation, primary screen, cell-based, uHTS, fluorescence, H9c2. H9c2 cells, Nile Red lipid (TAG) fluorescence; cells loaded with 200 µM oleic acid. inhibition, % at 12.5 µM. 0.66% of 230,000 active. AID 651582, 2012;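 active means pattern-corrected inhibition of lipid staining of at least 50% with the nuclear-stain viability signal not falling by more than 50%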;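 further: 0% = DMSO wells and 100% = triacsin C control wells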
# TAG conf = triacylglycerol accumulation inhibitors, retest, confirmation, cell-based, single concentration, Nile Red fluorescence, H9c2. AID 651629, 2012. inhibition, % at 12.5 µM. H9c2 lipid accumulation; cells loaded with 200 µM oleic acid. 71% of 990 active. shares compounds with TAG inh;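 active means mean inhibition across replicates of 40% or more; inactive means mean inhibition below 40%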;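 further: plate controls were DMSO only wells for no effect and Triacsin C treated wells for full effect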
# Numbers without * were called inactive; / = no result given. Most compounds without a hit are left out; they make up all but 0.71% or so of the library.
SMILES,MIN6 prolif,iPSC survival up,TAG inh,TAG conf
CC(C)(C)c1ccc(Oc2ccc(NC(=O)c3ccccc3C(=O)O)cn2)cc1,1,0,62*,6
CCC1(O)CC2CN(CCc3c([nH]c4ccccc34)C(C(=O)OC)(c3cc4c(cc3OC)N(C=O)C3C(O)(C(=O)OC)C(OC(C)=O)C5(CC)C=CCN6CCC43C65)C2)C1 (stereo unspecified),/,-4,52*,57*
Cc1nn(-c2ccccc2)c2c1CC(=O)Nc1ccccc1-2,/,5,74*,87*
CCN(CC)S(=O)(=O)c1ccc(NC(=O)c2ccc(Sc3nncn3C)c([N+](=O)[O-])c2)cc1,0,-2,3,/
CC(C)NC(=O)N(C)C[C@H]1Oc2cc(C#Cc3ccc(F)cc3)ccc2S(=O)(=O)N([C@H](C)CO)C[C@H]1C,/,-4,56*,63*
Cc1cc(C)nc(NC(=NCCc2c[nH]c3ccccc23)NC(=O)Nc2ccc(Cl)c(Cl)c2)n1,-5,0,67*,70*
CCc1ccc(-n2c(=S)sc3c(=O)[nH]c(SCC(=O)NC4CCCCC4)nc32)cc1,/,5,-19,/
O=C(Nc1ccc(Oc2ccccc2)cc1)c1ccc2nc([C@@H]3O[C@H](CO)[C@H](O)[C@H](O)[C@H]3O)[nH]c2c1,/,0,-3,/
Cc1ccc(NC(=O)CN2C(=S)NC(C)(C)CC2C)cc1Cl (stereo unspecified),-1,-1,-25,/
COc1ccc2nc(SCC(=O)N3CC(=O)Nc4ccccc43)c(C#N)cc2c1,-4,0,54*,39
O=C(Nc1ccc(-c2csc(Nc3ccccc3)n2)cc1)c1cccc(C(F)(F)F)c1,-8,-2,75*,83*
COc1cc(NC(=O)c2ccc(Cl)cc2)c(OC)cc1NC(=O)CN1CCCCC1,-2,0,/,/
CCOc1ccccc1-c1nc(CN2CCN(C(=O)c3ccco3)CC2)c(C)o1,0,0,/,/
c1ccc(-c2nnc3oc(-c4cccs4)nn23)cc1,/,0,6,/
COC(=O)c1cc(=O)nc(NNC(C)=O)s1,/,5,/,/
O=C(Nc1cccc(NS(=O)(=O)c2ccc(S(=O)(=O)NC3CC3)cc2)c1)c1ccccn1,-1,1,56*,25
COc1ccc2[nH]c(C(=O)NCCN3CCOCC3)cc2c1,-4,0,4,/
COc1cccc(Nc2nnc(SCc3cc([N+](=O)[O-])cc4c3OCOC4)s2)c1,-1,-2,53*,42*
CCOC(=O)CSc1nnc2n(C3CCCCC3)c(=O)c3c4c(sc3n12)CCCC4,-1,1,/,/
COc1ccc(COC(=O)C2=C(C)NC(=O)NC2c2ccc(O)c(OC)c2)cc1 (stereo unspecified),-2,-1,/,/
CCOC(=O)[C@]12CCCC=C1N(Cc1ccc3c(c1)OCO3)C(=O)[C@H](CC(=O)N1CCCCC1)C2,/,-1,/,/
Cc1ccc(S(=O)(=O)Nc2ccc3c4c(cccc24)CC3)c(C)c1,-4,-1,22,/
COc1ccc(CC(N)c2csc(NC(=O)Nc3ccccc3-c3ccccc3)n2)cc1 (stereo unspecified),/,-3,73*,87*
Cc1ccc(F)cc1-c1cc2nc(NCCCN(C)C)n(C)c(=O)c2s1,/,-5,15,/
COC(=O)[C@]12CCCCC=C1N(Cc1ccc(Cl)cc1Cl)C(=O)[C@H](CC(=O)NCCC(C)C)C2,/,1,/,/
SMILES,MIN6 prolif,iPSC survival up,TAG inh,TAG conf
CCNC(=O)C1(C)CCCN(C(=O)c2ccc3c(c2)C(C)(C)CCC3(C)C)C1 (stereo unspecified),/,2,-15,/
COc1ccc(NC(=O)CCn2cccc2)c(OC)c1,-3,1,-18,/
Cc1cccc(C)c1-n1nnnc1C1c2ccccc2C(=O)N1CCCn1ccnc1 (stereo unspecified),/,1,/,/
O=C1/C(=N\S(=O)(=O)c2cccs2)C([n+]2ccc(CCCc3ccccc3)cc2)=C([O-])c2ccccc21,-4,0,16,/
CC1(C(=O)Nc2ccc3[nH]ncc3c2)CCN1C(=O)Cc1ccc(-c2ccccc2)cc1 (stereo unspecified),/,-2,-49,/
CC1(C(=O)NCc2ccccc2)Cc2c(-c3cccc(C(N)=O)c3)ccnc2O1 (stereo unspecified),/,-1,55*,60*
C=C1CCN(C(C(=O)OC)C(C)C)S(=O)(=O)c2ccccc21 (stereo unspecified),10,-1,-3,/
COc1ccccc1-c1cc(NC=O)c2ncc(-c3cccc(C(C)=O)c3)n2c1,/,1,15,/
Cc1cccc(C)c1NC(=O)CNC(=O)c1cn(-c2ccccc2)nc1-c1ccccc1,-3,0,-10,/
